The values that follow come from PubChem BioAssay (NCATS).

The structures appear in SMILES notation. Values without a mark were called inactive. Results filed as inconclusive are left out. The source made the active and inactive calls. The call rests on the fitted dose curve; in most records, active means well fitted curve in the direction sought with a large enough effect; inconclusive means small, poorly fitted or top-dose-only effect, or another doubt; inactive means no such curve, though single readings can be large; an effect the other way counts as inactive or inconclusive.

Assay [1] concerns the target Glutathione peroxidase 1 (Homo sapiens) (UniProt P07203). The assay can be described thus: Primary qHTS Assay for Inhibitors of Recombinant Selenoprotein Glutathione Peroxidase 1 (GPX1) (AID 1845191). Further: nearly all actives have a fitted effect of over 65% in size. Further: potency means the concentration at half of the fitted maximal effect. On activity, negative = inhibition: on the % scale 0 is the no-effect control and ±100 the full control effect. In outline:
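GPX1 10 nM, GR 100 nM, GSH 1 mM, NADPH 0.5 mM, CHP 0.5 mM (final). 30-min cpd preincubation, RT. Ex340/Em450 read t=0, t=15 min.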

For assay [2], the target named is Phospholipid hydroperoxide glutathione peroxidase GPX4 (Homo sapiens) (UniProt P36969). Put plainly: Primary qHTS Assay for Inhibitors of Recombinant Selenoprotein Glutathione Peroxidase 4 (GPX4) (AID 1845192). Further: nearly all actives have a fitted effect of over 65% in size. Further: potency means the concentration at half of the fitted maximal effect. On activity change, negative = inhibition: series mostly up to about 50 µM; on the % scale 0 is the no-effect control and ±100 the full control effect. In outline: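 qHTS, GR-coupled: GPX4 200 nM + cpd 30 min RT → GSH 1 mM, NADPH 0.5 mM, GR 100 nM → CHP 0.5 mM start; fluor 340/450 at t0 and t15 min; no-enzyme wells as control.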

The target of assay [3] is Luciferin 4-monooxygenase (Photinus pyralis) (UniProt P08659). The assay can be described thus: Primary firefly luciferase (FLuc) qHTS assay for identification of artifact compounds. (AID 1845220). Further: nearly all actives have a fitted effect of over 60% in size.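 On activity change, negative = inhibition: series mostly up to about 54 µM; plate controls were DMSO vehicle for no effect and no enzyme for full effect.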 A digest of the protocol: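 In this counter-screen for luciferase artifacts, test compounds met substrate (10 uM each luciferin and ATP) before 10 nM enzyme started the reaction. Light output was measured 5 min later.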

The nature of assay [4]: Primary fluorescence-based thiol-reactive (MSTI) qHTS assay for identification of artifact compounds. (AID 1845221). Further: nearly all actives have a fitted effect of over 65% in size. Further: potency means the concentration at half of the fitted maximal effect.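 On activity change, negative = thiol reactive: series mostly up to about 54 µM; thiol-reactive compounds lower the probe fluorescence signal.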 In outline:
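qHTS titration of compound; 4 uM MSTI, PBS pH 7.4, 2% DMSO; 1 h RT, dark; fluorescence 525/598 nm; normalized to Acetyl-MSTI and MSTI; 4-parameter Hill fit.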

In assay [5] the test system is Nanoluciferase (engineered Oplophorus gracilirostris luciferase). The assay can be described thus: Primary Nanoluciferase (NLuc) qHTS assay for identification of artifact compounds. (AID 1845222).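 Further: NLuc secreted into diluted conditioned medium of S16 cells; series mostly up to about 54 µM.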 A digest of the protocol: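 Using secreted nanoluciferase in S16 culture medium (0.22 um filtered, 1:55 dilution), compounds were preincubated 15 min at RT. Signal was generated with Nano-Glo reagent (1:100) over 5 min.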

Assay [6] is described as follows: Primary redox qHTS assay for identification of artifact compounds. (AID 1845223). Further: potency means the concentration at half of the fitted maximal effect.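 On redox activity (% of DA3003): 0% = DMSO and 100% = reference compound.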 In outline:
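Redox-cycling detection via DTT (250 uM final) oxidation coupled to Amplex Red (25 uM)/HRP (250 mU/mL) in HBSS. 15 min preincubation plus 30 min after DTT, room temperature. Ex/Em 525/598 nm; 4-parameter Hill fit against DMSO and 10 uM DA3003.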

Sequence of Phospholipid hydroperoxide glutathione peroxidase GPX4 (Homo sapiens) (P36969 whole entry, looked up): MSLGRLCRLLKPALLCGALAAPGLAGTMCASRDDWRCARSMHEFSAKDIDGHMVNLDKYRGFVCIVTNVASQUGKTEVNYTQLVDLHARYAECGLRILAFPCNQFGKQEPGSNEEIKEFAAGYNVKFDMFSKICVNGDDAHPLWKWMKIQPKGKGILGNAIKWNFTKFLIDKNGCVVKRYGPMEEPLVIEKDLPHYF
Sequence of Glutathione peroxidase 1 (Homo sapiens) (P07203 whole entry, looked up): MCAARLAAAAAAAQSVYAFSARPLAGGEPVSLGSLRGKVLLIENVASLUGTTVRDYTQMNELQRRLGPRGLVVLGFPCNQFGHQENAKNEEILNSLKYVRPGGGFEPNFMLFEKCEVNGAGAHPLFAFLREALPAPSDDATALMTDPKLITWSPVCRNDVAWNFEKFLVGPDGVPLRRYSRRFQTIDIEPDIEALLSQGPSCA

As for `O=C(O)c1cc2cccc([N+](=O)[O-])c2[nH]1`, the Potency result in assay [1], in assay [2], in assay [3], in assay [5] and in assay [6] was “inactive” in each case. For the same compound, the Potency in assay [4] is 21.2 µM (active).

For the compound `O=C1C=CC2OC(c3ccccc3)C(O)C2O1` (stereo not drawn), the Potency entry in assay [1], in assay [2], in assay [3], in assay [5] and in assay [6] was “inactive” each time. Also, in assay [4], the Potency is 23.8 µM (active).

On to `OCc1ccc(O[C@@H]2O[C@H](CO)[C@@H](O)[C@H](O)[C@H]2O)cc1`, for which the Potency result in assay [1], in assay [2], in assay [3], in assay [4], in assay [5] and in assay [6] was “inactive” throughout.

For the compound `C=C(C(=O)O)[C@H]1C[C@]2(C)[C@@H](O)CC[C@]23O[C@H]1C[C@@H]3C`, the Potency result in assay [1], in assay [2], in assay [3], in assay [5] and in assay [6] was “inactive” throughout. Also, the Potency in assay [4] was 29.9 µM (active).

Turning to `O=C(/C=C\n1cnc(-c2cc(C(F)(F)F)cc(C(F)(F)F)c2)n1)N1CC(F)(F)C1`, the Potency entry in assay [1], in assay [2], in assay [3], in assay [4], in assay [5] and in assay [6] was “inactive” throughout.

In the case of `O=C(Nc1ccn[nH]1)c1c(F)cccc1F`, the Potency result in assay [1], in assay [2], in assay [3], in assay [4], in assay [5] and in assay [6] was “inactive” in each case.

For `CCCC1(c2ccccc2)NC(=O)N(CC(=O)N(C)Cc2c(F)cccc2Cl)C1=O` (stereo not drawn), the Potency result in assay [1], in assay [2], in assay [3], in assay [4], in assay [5] and in assay [6] was “inactive” in each case.

With `COC(=O)c1c(C)cc(OC(=O)c2c(C)cc(OC)cc2OC)cc1O[C@@H]1O[C@H](CO)[C@@H](O)[C@H](O)[C@H]1O`, the Potency result in assay [1], in assay [2], in assay [3], in assay [4] and in assay [5] was “inactive” each time. Besides, in assay [6], the Potency is 2.92 µM (active).

As for `CC1(C)CC[C@]2(C(=O)O)[C@H](O)C[C@]3(C)C(=CCC4[C@@]5(C)CC[C@H](O[C@@H]6O[C@H](CO[C@@H]7OC[C@H](O)[C@H](O)[C@H]7O[C@@H]7OC[C@@H](O)[C@H](O)[C@H]7O)[C@@H](O)[C@H](O)[C@H]6O[C@@H]6O[C@H](CO)[C@@H](O)[C@H](O)[C@H]6O)C(C)(C)C5CC[C@]43C)[C@@H]2C1` (stereo partly drawn), the Potency result in assay [1] and in assay [2] was “inactive” throughout. Moreover, the activity change, negative = inhibition in assay [3] was 0.747% [at 11.6 µM]. Moreover, the activity change, negative = thiol reactive in assay [4] is 242% [at 11.5 µM]. The activity, negative = inhibition in assay [5] is 3.21% [at 11.6 µM]. The redox activity (% of DA3003) in assay [6] is 15.6% [at 11.5 µM].

Consider `COC1CC(OC2CCC3(C)C(=CCC4C3C(OC(C)=O)C(OC(=O)/C=C/c3ccccc3)C3(C)C(C(C)O)CCC43O)C2)OC(C)C1OC1CC(OC)C(OC2OC(C)C(OC3OC(CO)C(O)C(O)C3O)C(OC)C2O)C(C)O1` (stereo not drawn), for which the outcome in assay [1] was “inactive [at 9.52 µM]”. Besides, the activity change, negative = inhibition was 0.674% [at 9.73 µM] in assay [2] and 0.278% [at 11.6 µM] in assay [3]. The activity change, negative = thiol reactive in assay [4] is 40.8% [at 11.5 µM]. Moreover, in assay [5], the activity, negative = inhibition was 3.09% [at 11.6 µM]. Moreover, the redox activity (% of DA3003) in assay [6] is -2.26% [at 11.5 µM].

Take `CC1=C(CCC(C)O[C@@H]2O[C@H](CO)[C@@H](O)[C@H](O)[C@H]2O)C(C)(C)CCC1=O` (stereo partly drawn): the Potency result in assay [1], in assay [2], in assay [3], in assay [5] and in assay [6] was “inactive” in each case. For the same compound, the Potency in assay [4] was 6.56 µM (active).

For the compound `CC(C)(C)c1cc(Br)cc([C@H](CC(=O)O)NC(=O)CNC(=O)c2cc(O)cc(NC3=NCC(O)CN3)c2)c1` (stereo partly drawn), the Potency result in assay [1], in assay [2], in assay [3], in assay [4], in assay [5] and in assay [6] was “inactive” throughout.

Take `CC(=O)c1cc2c(cc1O)OC(C)(C)C=C2`: the Potency result in assay [1], in assay [2], in assay [3], in assay [4], in assay [5] and in assay [6] was “inactive” in each case.

Regarding `CC12CCC(C(OC3OC(COC4OCC(O)(CO)C4O)C(O)C(O)C3O)C1)C(C)(C)O2` (stereo not drawn), the Potency entry in assay [1], in assay [2], in assay [3], in assay [4], in assay [5] and in assay [6] was “inactive” throughout.

In the case of `CC1=C(CO)C(=O)O[C@@H]([C@@H](C)[C@H]2CC[C@H]3[C@@H]4C[C@H]5O[C@]56[C@@H](O)C=CC(=O)[C@]6(C)[C@H]4CC[C@]23C)C1`, the Potency result in assay [1], in assay [2], in assay [3], in assay [4], in assay [5] and in assay [6] was “inactive” each time.

Regarding `COc1ccc(-c2ccc3c(N4CCOCC4)nc(N4CC(C)OC(C)C4)nc3n2)cc1CO` (stereo not drawn), the Potency is 18 µM (active) in assay [1] and 22.7 µM (active) in assay [2]. For the same compound, the Potency entry in assay [3], in assay [4], in assay [5] and in assay [6] was “inactive” each time.

Take `CC1=CC(=O)CC(C)(C)[C@H]1/C=C/C(CO)O[C@@H]1O[C@H](CO)[C@@H](O)[C@H](O)[C@H]1O` (stereo partly drawn): the Potency result in assay [1], in assay [2], in assay [3], in assay [5] and in assay [6] was “inactive” throughout. Besides, the Potency in assay [4] was 11.7 µM (active).

With `CCCCc1ccc(C(=O)Nc2cc(-c3ccc(Cl)cc3)nn2-c2ccc(Cl)cc2)cc1`, the Potency result in assay [1], in assay [2], in assay [3], in assay [4], in assay [5] and in assay [6] was “inactive” throughout.
